We go through 40 compounds from PubChem BioAssay (NCATS).

Records with an inconclusive call do not appear. Active and inactive are the calls of the source. Calls come from the whole dose curve; as a rule, active = well fitted inhibition curve with a large enough effect; inconclusive = small, poorly fitted or top-dose-only effect; inactive = flat fitted curve, though single readings scatter.
% is set by controls: 0 for no effect and ±100 for the full control effect.

Chain of Calcium and integrin-binding protein 1 (Homo sapiens) (Q99828 whole entry, looked up): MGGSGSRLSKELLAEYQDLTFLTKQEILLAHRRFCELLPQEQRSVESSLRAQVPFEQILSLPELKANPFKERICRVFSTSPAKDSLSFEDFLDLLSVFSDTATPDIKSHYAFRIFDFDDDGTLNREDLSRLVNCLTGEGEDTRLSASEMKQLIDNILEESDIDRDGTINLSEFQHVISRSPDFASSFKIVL

The target of this assay is Calcium and integrin-binding protein 1 (Homo sapiens) (UniProt Q99828). Kind of assay: Primary qHTS for Identification of Calcium Integrin Binding Protein 1 (CIB1) Competitor (AID 1508620).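 Note: GST tagged CIB1 binding a fluorescein labelled alphaIIb integrin peptide tracer; top concentration of the series differs between compounds.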 The following applies: CIB1-GST / FITC-alphaIIb peptide fluorescence polarization; series mostly up to 114 µM; activity change, negative = inhibition: at the top concentration. An outline of the steps:
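Fluorescence polarization competition: CIB1-GST (1 uM final) preincubated with compound 15 min at room temperature, then FITC-labeled alphaIIb peptide (100 nM final) added for another 15 min. Polarization read at Ex 480/Em 540.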
On the technique in general: Quantitative high-throughput screening tests each substance at several concentrations.
`CCNC(=O)c1ccc(-c2ccc3ncnc(NCC4CCCO4)c3c2)o1` (stereo not given): the “activity change, negative = inhibition” value is -22.6% (inactive).

For the compound `COc1ccc(C2Nc3ccccc3C(=O)N2Cc2ccc(C(C)(C)C)cc2)cc1COc1ccc(NC(C)=O)cc1` (stereo not given), the “activity change, negative = inhibition” value was 4.12% (inactive). For `CC1=C(C(=O)Nc2ccccc2Cl)C(c2ccccc2Br)N=C(Nc2nc3ccccc3o2)N1` (stereo not given), the “activity change, negative = inhibition” value is -4.75% (inactive). Consider `Cc1cc2c(s1)c1cnn(Cc3ccc(C(C)C)cc3)c(=O)c1n2C`, for which the “activity change, negative = inhibition” value is 1.25% (inactive).

Regarding `O=C(CNC(=O)c1ccc(Cl)c(C(F)(F)F)c1)OC(C(=O)Nc1cc(C(F)(F)F)ccc1Cl)c1ccccc1` (stereo not given), the “activity change, negative = inhibition” value was -4.97% (inactive). `Cc1ccc(OCCn2c(CCNC(=O)c3ccccc3N)nc3ccccc32)cc1`: the “activity change, negative = inhibition” value was -10.5% (inactive). For the compound `Cn1c2cc(C#N)sc2c2cnn(Cc3ccccc3F)c(=O)c21`, the “activity change, negative = inhibition” value was -2.87% (inactive). Still for that read-out and setting: to `Cc1ccc(S(=O)(=O)Nc2cccc3cccnc23)c([N+](=O)[O-])c1` belongs -0.457% (inactive); to `CC(=O)Nc1sc2c(c1-c1nc3ccccc3s1)CCN(C(C)C)C2`, -1.14% (inactive); to `O=C(Cc1ccc(Cl)c(Cl)c1)Nc1ccc([S+](=O)([O-])Nc2ncn[nH]2)cc1`, -10.3% (inactive). As for `O=C(Nc1cncnc1)c1cccs1`, the “activity change, negative = inhibition” value is 4.6% (inactive). As to `CN(C)c1ccc2c(=O)n3nc(Nc4ccc5c(c4)CCC5)sc3nc2c1`, the “activity change, negative = inhibition” value was -4.24% (inactive).

As for `N#Cc1cccc(-c2csc(N3CCC(C(N)=O)CC3)n2)c1`, the “activity change, negative = inhibition” value is 1.27% (inactive).

As to `COc1ccccc1-c1no[n+]([O-])c1C#N`, the “activity change, negative = inhibition” value was -0.268% (inactive). The same measure, in the same setting: the same measure for `O=C(NCCc1nc2ccccc2[nH]1)C1CCCCC1`: 1.31% (inactive).

Regarding `Cc1ccc(CNc2ccc(N3CCN(C)CC3)cc2)cc1`, the “activity change, negative = inhibition” value was 1.45% (inactive).

Take `O=C(/C=C/c1ccccc1)Nc1cccc(S(=O)(=O)Nc2ccccc2F)c1`: the Potency entry is “inactive”. For `N#Cc1nc(Nc2cccc(Cl)c2)nc(NC2CCCC2)n1`, the “activity change, negative = inhibition” value was 10.1% (inactive).

On to `N#Cc1c(-c2csc(-c3no[n+]([O-])c3C#N)c2)no[n+]1[O-]`, for which the “activity change, negative = inhibition” value was -9.11% (inactive). For `Cc1ccc(/C=C/C(=O)Nc2cccc([S+](=O)([O-])Nc3ccccc3F)c2)cc1`, the “activity change, negative = inhibition” value was -5.41% (inactive). Take `O=C(Cc1ccc2ccccc2c1)Nc1nnc(-c2ccncc2)s1`: the “activity change, negative = inhibition” value was 5.97% (inactive). As to `O=C1CCCC2=C1C(c1[nH]ncc1Cl)NC(=NCc1nccs1)N2` (stereo not given), the “activity change, negative = inhibition” value is -10.7% (inactive). Still for that read-out and setting: the same measure for `COc1ccc(OC)c(NC(=O)c2ccccc2OC(C)=O)c1`: 3.02% (inactive); for `CN(C(=O)Nc1ccc2ccccc2c1)c1nnc(-c2ccncc2)s1`: 3.63% (inactive). On to `O=S(=O)(Nc1ccccc1)c1ccc(O)c2ncccc12`, for which the “activity change, negative = inhibition” value is -4.49% (inactive). As to `Cc1cc(-c2nnc3n2CCCCC3)c(C)n1-c1cccc(C#N)c1`, the “activity change, negative = inhibition” value was 3.78% (inactive). Same read-out and setting: the same measure for `COc1cccc(OC)c1C1=Nn2c(nnc2-c2ccccc2O)SC1`: -3.31% (inactive). Consider `CN(CCc1ccco1)c1ncnc2ccc(-c3ccc4c(c3)OCO4)cc12`, for which the “activity change, negative = inhibition” value is -3.33% (inactive). On to `CC(=O)Nc1ccc(CNc2ncnc3ccc(-c4c(C)noc4C)cc23)cc1`, for which the “activity change, negative = inhibition” value was 1.71% (inactive). On the same count and under the same terms, the same measure for `O=C(O)c1ccc2c(c1)C(=O)N([C@H](Cc1ccc([N+](=O)[O-])cc1)C(=O)O)C2=O`: 0.168% (inactive); for `COc1ccc(C(=O)Nc2ccc(-c3nc4ccccc4[nH]3)cc2)cc1F`: 6.11% (inactive). Take `O=c1[nH]c2ccc(S(=O)(=O)N3CCN(S(=O)(=O)c4ccc5c(c4)OCCO5)CC3)cc2[nH]c1=O`: the “activity change, negative = inhibition” value is 1.62% (inactive).

With `NC(=O)C[C@H](N)C(=O)Nc1ccc(Cl)cc1C(=O)c1ccc[nH]1`, the “activity change, negative = inhibition” value was -4.86% (inactive). For the compound `Cc1cc(-c2nc(Nc3ccc(F)c(F)c3)c3ccccc3n2)cc(C)n1`, the “activity change, negative = inhibition” value was 6.53% (inactive). Take `COc1ccc(C2c3c(nc(C)[nH]c3=O)Oc3ccc4ccccc4c32)cc1OC` (stereo not given): the “activity change, negative = inhibition” value was 2.05% (inactive).

Take `O=S(=O)(NC1CCC(NS(=O)(=O)c2c(F)cccc2F)CC1)c1ccc2c(c1)OCCO2` (stereo not given): the “activity change, negative = inhibition” value is 1.37% (inactive). As for `CC(C)(C)OC(=O)N1CCN(c2ccc(NCc3nnc(-c4ccc(C#N)cc4)o3)cc2)CC1`, the “activity change, negative = inhibition” value is -0.469% (inactive). In the case of `N#Cc1ccc(S(=O)(=O)N2CCN(S(=O)(=O)c3ccc4c(c3)OCCO4)CC2)cc1`, the “activity change, negative = inhibition” value was -2.97% (inactive).

Take `Cc1ccc(OCCn2c(CCNC(=O)/C=C/c3cccc(Br)c3)nc3ccccc32)cc1`: the “activity change, negative = inhibition” value was 27.5% (inactive). For `O=C1CCCC2=C1C1(CCCC1)N=C(Nc1nc3cc(Cl)ccc3o1)N2`, the “activity change, negative = inhibition” value was -11% (inactive).
